Consider seven compounds from PubChem BioAssay (NCATS).

Results filed as inconclusive are left out. Active and inactive are the calls of the source. Unless noted, the call rests on the fitted dose curve; in most records, active means well fitted curve in the direction sought with a large enough effect; inconclusive means small, poorly fitted or top-dose-only effect, or another doubt; inactive means no such curve, though single readings can be large; an effect the other way counts as inactive or inconclusive.

The target in assay [1] is Calcium and integrin-binding protein 1 (Homo sapiens) (UniProt Q99828). As to the kind of experiment: Primary qHTS for Identification of Calcium Integrin Binding Protein 1 (CIB1) Competitor (AID 1508620).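 Further: GST tagged CIB1 binding a fluorescein labelled alphaIIb integrin peptide tracer; top concentration of the series differs between compounds; on the % scale 0 is the no-effect control and ±100 the full control effect.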 The method in brief: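 CIB1-GST (1 uM final) and compound incubated 15 min at room temperature before adding FITC-alphaIIb peptide tracer (100 nM final). Competition for binding read by fluorescence polarization (ex 480, em 540) after another 15 min at room temperature.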
Chain of Calcium and integrin-binding protein 1 (Homo sapiens) (Q99828 whole entry, looked up): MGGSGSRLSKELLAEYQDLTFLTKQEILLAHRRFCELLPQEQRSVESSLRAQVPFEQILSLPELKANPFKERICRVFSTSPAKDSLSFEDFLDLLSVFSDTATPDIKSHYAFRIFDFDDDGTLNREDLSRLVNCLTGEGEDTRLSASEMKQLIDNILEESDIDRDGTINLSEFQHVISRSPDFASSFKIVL

Assay [2] addresses N-terminal Xaa-Pro-Lys N-methyltransferase 1 (Homo sapiens) (UniProt Q9BV86). As to the kind of experiment: Confirmatory qHTS for Inhibitors of N-terminal methyltransferase 1 (NTMT1): MTaseGlo Assay (AID 1645874). Further: potency means the concentration at half of the fitted maximal effect; nearly all actives have a fitted effect of over 65% in size. The method in brief: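 Inhibition was derived from luminescence after SAH-to-ATP conversion, scaled between no-enzyme and DMSO wells, then fitted by 4-parameter Hill. Conditions: 125 nM NTMT1, 100 uM SAM, 1 uM SPKRIA, 30 min RT.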

For assay [3], the target named is Rap guanine nucleotide exchange factor 3 (Homo sapiens) (UniProt O95398). Description: Confirmatory qHTS for antagonist of cAMP-regulated guanine nucleotide exchange factor 3 (EPAC1) (AID 1645880).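 Further: plate controls were DMSO only for no effect and full effect of the ATA control for full effect; nearly all actives have a fitted effect of over 55% in size.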 Summed up:
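Released BODIPY-GDP fluoresces less than Rap1-bound BODIPY-GDP; the signal is followed at 480/540 nm at 5-min intervals over 30 min, after 5 min at room temperature. Reactions contain 100 nM EPAC1, 250 nM RAP1B-BODIPY-GDP and 50 uM GDP; results are normalized to ATA and DMSO.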

Assay [4] has the same target. Description: Confirmatory qHTS for agonist of cAMP-regulated guanine nucleotide exchange factor 3 (EPAC1) (AID 1645881).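 Further: EPAC1 catalysed release of BODIPY-GDP from Rap1B seen as fluorescence loss; 100% = effect of cAMP agonist control; nearly all actives have a fitted effect of over 75% in size.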
For assay [5], the target named is Rap guanine nucleotide exchange factor 4 (Homo sapiens) (UniProt Q8WZA2). As to the kind of experiment: Confirmatory qHTS for agonist of cAMP-regulated guanine nucleotide exchange factor 4 (EPAC2) (AID 1645884).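 Further: nucleotide exchange releases bodipy-GDP from Rap1 and this lowers its fluorescence; on the % scale 0 is the no-effect control and ±100 the full control effect; nearly all actives have a fitted effect of over 65% in size.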
Chain of Rap guanine nucleotide exchange factor 4 (Homo sapiens) (Q8WZA2 whole entry, looked up): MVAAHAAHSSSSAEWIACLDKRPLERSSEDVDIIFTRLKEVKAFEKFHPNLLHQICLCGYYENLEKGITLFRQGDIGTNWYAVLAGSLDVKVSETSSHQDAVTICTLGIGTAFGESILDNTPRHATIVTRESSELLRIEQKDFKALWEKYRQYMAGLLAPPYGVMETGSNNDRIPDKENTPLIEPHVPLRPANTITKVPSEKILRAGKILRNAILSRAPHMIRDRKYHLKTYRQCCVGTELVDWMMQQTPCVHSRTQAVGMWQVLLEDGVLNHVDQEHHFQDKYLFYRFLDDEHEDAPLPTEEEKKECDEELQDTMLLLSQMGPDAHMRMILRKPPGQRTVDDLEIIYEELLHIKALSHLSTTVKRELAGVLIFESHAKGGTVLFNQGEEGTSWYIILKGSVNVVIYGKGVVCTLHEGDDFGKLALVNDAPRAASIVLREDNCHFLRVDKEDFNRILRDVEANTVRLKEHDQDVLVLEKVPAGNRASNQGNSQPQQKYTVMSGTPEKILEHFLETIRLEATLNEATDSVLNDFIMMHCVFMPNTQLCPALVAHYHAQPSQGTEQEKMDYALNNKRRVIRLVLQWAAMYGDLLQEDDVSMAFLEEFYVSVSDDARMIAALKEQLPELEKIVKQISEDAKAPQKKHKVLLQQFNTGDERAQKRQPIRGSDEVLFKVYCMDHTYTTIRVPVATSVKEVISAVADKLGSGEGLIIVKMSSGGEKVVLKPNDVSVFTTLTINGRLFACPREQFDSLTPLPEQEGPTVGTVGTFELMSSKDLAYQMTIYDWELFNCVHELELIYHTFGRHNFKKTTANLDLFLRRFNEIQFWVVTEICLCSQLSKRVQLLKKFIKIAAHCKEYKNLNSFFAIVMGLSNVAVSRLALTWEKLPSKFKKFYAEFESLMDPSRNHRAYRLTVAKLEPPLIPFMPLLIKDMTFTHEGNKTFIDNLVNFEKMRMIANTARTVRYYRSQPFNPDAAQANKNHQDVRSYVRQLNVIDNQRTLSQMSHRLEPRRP
Assay [6] has the same target. Description: Confirmatory qHTS for antagonist of cAMP-regulated guanine nucleotide exchange factor 4 (EPAC2) (AID 1645885). Further: nearly all actives have a fitted effect of over 25% in size.
The target in assay [7] is Rap guanine nucleotide exchange factor 3 (Homo sapiens) (UniProt O95398). Description: Counterscreen qHTS for antagonist of cAMP-regulated guanine nucleotide exchange factor 3 (EPAC1) (AID 1645888). Further: % of control where 0% means no effect. The method in brief:
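Rap1B-BODIPY-GDP 250 nM + GDP 50 uM; cpds 7-pt, final 9.74 nM–152 uM (activator mode) or from 7.32 nM upwards (inhibitor mode); RT; FI 480/540 nm at 5 and 30 min, then ± cAMP, reread.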

The target in assay [8] is Lysosomal acid glucosylceramidase (Homo sapiens) (UniProt P04062). As to the kind of experiment: Glucocerebrosidase-p2 (AID 348; in the data active means potency below about 10 µM; further: potency means the concentration at half of the fitted maximal effect). Particulars: purified GBA, blue fluorogenic substrate, 40 min. The method in brief: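 Normal human glucocerebrosidase (0.2 nM) with blue fluorogenic substrate (80 uM final) in citrate/phosphate pH 5.9 with 10mM sodium taurocholate, 0.01% tween-20; 40 min RT, NaOH/glycine stop; fluorescence Ex 365/Em 440; AC50 from a titration from 0.6 nM upwards.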
Chain of Lysosomal acid glucosylceramidase (Homo sapiens) (P04062 whole entry, looked up): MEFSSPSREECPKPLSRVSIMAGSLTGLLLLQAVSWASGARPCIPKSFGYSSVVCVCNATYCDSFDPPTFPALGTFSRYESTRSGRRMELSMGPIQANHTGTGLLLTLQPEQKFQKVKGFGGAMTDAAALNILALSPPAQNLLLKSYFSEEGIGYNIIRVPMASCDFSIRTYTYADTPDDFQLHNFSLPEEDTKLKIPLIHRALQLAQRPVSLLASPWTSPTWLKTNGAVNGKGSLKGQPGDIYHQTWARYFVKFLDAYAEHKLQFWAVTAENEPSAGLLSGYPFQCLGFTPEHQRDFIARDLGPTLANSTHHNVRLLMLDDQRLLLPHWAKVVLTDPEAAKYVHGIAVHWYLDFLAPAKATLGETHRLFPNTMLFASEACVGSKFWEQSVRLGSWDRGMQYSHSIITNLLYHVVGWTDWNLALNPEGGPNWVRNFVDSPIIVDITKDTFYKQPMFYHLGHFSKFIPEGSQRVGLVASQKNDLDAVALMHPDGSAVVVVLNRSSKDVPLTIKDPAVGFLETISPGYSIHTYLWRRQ

The nature of assay [9]: AP1 Signaling Pathway (AID 357; active means well fitted curve in either direction with a large enough effect, not every such curve was filed as active;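 further: ME-180 reporter cells stimulated with EGF at its EC50 level; on the % scale 0 is the no-effect control and ±100 the full control effect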). Particulars: ME-180 (cervical carcinoma) AP-1-bla reporter, EGF-induced, beta-lactamase ratio, 5 h; at 7.69 µM (top of the series) unless noted. Summed up:
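First, ME-180 AP-1-bla cells were cultured overnight at 37 °C in low-serum Opti-MEM. Next, titrated compounds with EC50 EGF were incubated 5 hours. Finally, CCF4 was added for 2.5 hours and the 460/530 nm ratio recorded.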

Assay [10] concerns the target Cytochrome P450 1A2 (Homo sapiens) (UniProt P05177). Description: p450-cyp1a2 (AID 410; calls by dose curve; further: potency means the concentration at half of the fitted maximal effect). Summed up:
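20nM CYP1A2, 100uM Luciferin-ME (=Km), 100mM KPO4; cpd 10 min RT; +NADPH regen, 60 min RT; stop/detect 20 min; luminescence. Normalized to furafylline 57 uM = full inhibition.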

Assay [11] addresses Glucocorticoid receptor (Homo sapiens) (UniProt P04150). Description: GR-GFP Redistribution (AID 450;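 active means compounds whose dose series gives a full or clear partial fitted curve of increased nuclear translocation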; further: potency means the concentration at half of the fitted maximal effect). To be noted: U2OS GR-GFP nuclear translocation, laser cytometry, 2 h.
Assay [12] has the same target. As to the kind of experiment: GR-EFC Redistribution (AID 451; calls by dose curve; further: potency means the concentration at half of the fitted maximal effect). Particulars: CHO-K1 GR-EFC translocation, beta-gal luminescence, 2 h. Summed up: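 Translocation of GR-ED fusion to nuclear EA restores b-gal, read by luminescence after 1 h room-temperature detection. Engineered CHO-K1 biosensor cells, 1,000/well, exposed 2 h at 37 C to titrations up to 46 uM final.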

Assay [13] addresses Mitogen-activated protein kinase 10 (Mus musculus) (UniProt Q61831). As to the kind of experiment: JNK3 AlphaScreen Assay (AID 530; active means well fitted curve in either direction with a large enough effect, not every such curve was filed as active;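 further: kinase came from lysate of stimulated human HepG2 cells; signal reports phosphorylation of biotinylated GST-cJun 1-79 at Ser73 with 10 µM ATP; on the % scale 0 is the no-effect control and ±100 the full control effect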). The method in brief:
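Kinase buffer: 20 mM Tris-HCl pH 7.6, 10 mM MgCl2, 1 mM DTT, 0.1 mM Na3VO4, 0.01% Tween-20; ATP 10 uM. Substrate biotin-GST-cJun(1-79), enzyme from activated HepG2 lysates. Detection by Ser73 phospho-antibody AlphaScreen.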

Assay [14] concerns the target Cytochrome P450 3A4 (Homo sapiens) (UniProt P08684). As to the kind of experiment: qHTS Assay for Activators of Cytochrome P450 3A4 (AID 885). Further: nearly all actives have a fitted effect of over 65% in size. Summed up:
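Human CYP3A4 dealkylates Luciferin-PPXE to luciferin, which luciferase detection converts to light. Substrate was at its KM (25uM), buffer 200mM KPO4, reaction 60 min at RT.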

For assay [15], the target named is Dual specificity protein kinase CLK4 (Homo sapiens) (UniProt Q9HAZ1). Description: qHTS Assay for Inhibitors of CDC-like Kinase 4 (Kinase-Glo Assay) (AID 1770). Further: potency means the concentration at half of the fitted maximal effect; nearly all actives have a fitted effect of over 65% in size. The method in brief:
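Clk4 25 nM, RS peptide 100 uM, ATP 1 uM, pH 7.5 Tris, 10 mM MgCl2, 2.5 mM DTT; 4.5 h RT; ATP depletion read by Kinase-Glo luminescence.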

The target is the same in assay [16]. As to the kind of experiment: qHTS Assay for Inhibitors of CDC-like Kinase 4 (ADP-Glo Assay) (AID 1771). Further: potency means the concentration at half of the fitted maximal effect; nearly all actives have a fitted effect of over 70% in size. Summed up: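 25 nM Clk4, 100 uM RS peptide, 1 uM ATP (final); 2 mM MgCl2, 0.5 mM EGTA, 2.5 mM DTT, 0.01% Triton X-100; 1 hr RT. ADP-Glo readout: ATP depletion 45 min, conversion/luciferase 30 min, luminescence.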
Assay [17] has the same target. Description: qHTS Assay for Inhibitors of CDC-like Kinase 4 (ADP-FP Assay) (AID 1795). Further: potency means the concentration at half of the fitted maximal effect; nearly all actives have a fitted effect of over 60% in size. Summed up:
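Kinase activity was followed as ADP output, converted from fluorescence polarization with a calibration curve. Reactions ran one hour at low ATP (1 uM) with RS peptide substrate.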

Assay [18] addresses Ubiquitin carboxyl-terminal hydrolase 1 (Homo sapiens) (UniProt O94782). Description: Inhibitors of USP1/UAF1: Pilot qHTS (AID 504865).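 Further: rhodamine fluorescence freed from ubiquitin-rhodamine substrate followed over time; top concentration of the series differs between compounds; on the % scale 0 is the no-effect control and ±100 the full control effect; nearly all actives have a fitted effect of over 35% in size.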 The method in brief: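 Enzyme-free wells gave the negative control, while test wells held 1nM USP1/UAF1 preincubated with compound for 15 min at room temperature. Ub-Rho at 150nM final started the reaction, and fluorescence at 480/540 nm was recorded kinetically.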

The nature of assay [19]: Primary qHTS for small molecule stabilizers of the endoplasmic reticulum resident proteome: Secreted ER Calcium Modulated Protein (SERCaMP) assay (AID 1508630). Further: on the % scale 0 is the no-effect control and ±100 the full control effect. Summed up:
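The SH-SY5Y reporter protocol was run at 3 concentrations up to 38.3 uM (primary) or 11 concentrations (follow-up): 16 h compound, 100 nM thapsigargin for 4 h, then extracellular luciferase luminescence.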

A short description of assay [20]: NFAT Signaling Pathway (AID 444; active means well fitted curve in either direction with a large enough effect, not every such curve was filed as active). Particulars: Jurkat NFAT-bla M1, carbachol, beta-lactamase ratio, 5 h; at 7.69 µM (top of the series) unless noted. Summed up: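 Read-out: CCF4 FRET ratio (460 nm/530 nm) after 1 h RT dye loading, used for %activity and AC50 from titration series. Cells: Jurkat NFAT-β-lactamase/M1 line, treated with compound plus 1 uM carbachol for 5 h, 37 °C.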

Assay [21] has as its target 3',5'-cyclic-AMP phosphodiesterase 4B (Homo sapiens) (UniProt Q07343). As to the kind of experiment: qHTS Assay for Inhibitors of PDE-IV (AID 607; active means well fitted activation curve with a large enough effect in the main read-out, with a control signal flat, not every such curve was filed as active; further: % of control where 0% means no effect). Summed up:
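HEK293 ACTOne cells with CNG channel (1000/well), endogenous PDE4; membrane potential dye, compounds up to 22.9 uM final. Fluorescence Ex 535/Em 590; RO 20-1724 (100 uM final) as reference.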

In assay [22] the target is Cytochrome P450 2C19 (Homo sapiens) (UniProt P33261). Description: qHTS Assay for Inhibitors and Substrates of Cytochrome P450 2C19 (AID 899). Further: potency means the concentration at half of the fitted maximal effect; nearly all actives have a fitted effect of over 60% in size. The method in brief: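 5nM enzyme + 10uM Luciferin-H EGE (=KM), 50mM KPO4; cpd pin-transferred, 10 min 37C; NADPH regen, 60 min 37C; stopped w/ luciferin detection reagent, 20 min; luminescence. Normalized to 57uM ketoconazole (AC100).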

The target in assay [23] is Tyrosine-protein kinase Yes (Homo sapiens) (UniProt P07947). As to the kind of experiment: qHTS for small molecule inhibitors of Yes1 kinase: Primary Screen (AID 686947). Further: potency means the concentration at half of the fitted maximal effect; nearly all actives have a fitted effect of over 60% in size. The method in brief:
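In this qHTS format, inhibition is expressed relative to DMSO controls with enzyme (maximum) and without enzyme (minimum). The 60 min room-temperature reaction uses 0.1 mM ATP, with ADP detected by luminescence.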

Assay [24] can be described thus: qHTS for small molecule inhibitors of Yes1 kinase: Counter Assay (AID 686950).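 Further: no kinase present so only ADP-Glo detection of a fixed ADP amount is tested; luminescence from ADP-Glo reporting ADP in a fixed ATP and ADP mixture; 0% = DMSO wells with ATP plus ADP and -100% = ATP-only wells without ADP.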 The method in brief: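 ADP-Glo luminescence read after a 60 min room-temperature incubation of compound with an ATP/ADP mix (0.08 mM/0.02 mM) and no kinase, following a 20 min compound preincubation. Signal scaled between ATP+ADP (max) and 0.1 mM ATP-only (min) wells; Tris pH 7.5, Mg2+, DTT.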

Assay [25] in a line: Confirmation and Secondary Assay for Modulators of Hemoglobin Beta Chain Splicing at IVS2 654 locus (AID 910).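 Further: HeLa cells stably carrying EGFP split by mutant beta-globin IVS2-654 intron; per-well total GFP intensity by laser scanning cytometry after 2-day treatment; % of control where 0% means no effect.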 The method in brief:
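Readout: per-well total peak green fluorescence (488 nm ex, 500–520 nm em) from objects 5–250 µm, reflecting correct splicing of an EGFP-654 reporter. Compounds were applied for 2 days at 37 °C to overnight-plated HeLa EGFP-654 cells; controls were DMSO and 500 nM IVS2-654 PNA.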

A short description of assay [26]: Confirmation and Secondary Assay for Modulators of Hemoglobin Beta Chain Splicing at IVS2 705 locus (AID 930).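 Further: HeLa cells stably expressing the EGFP-705 splicing reporter; GFP fluorescence per well restored by corrected splicing of the IVS2-705 intron in EGFP; % of control where 0% means no effect.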 The method in brief: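 Per-well GFP, captured at 1 x 8 µm resolution with 488 nm excitation, served as the read-out for HeLa EGFP-705 cells incubated 2 days with test compound versus DMSO.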
Assay [27] is described as follows: qHTS Assay for Lipid Storage Modulators (AID 1519; calls by dose curve). Particulars: Drosophila S3 cells, BODIPY lipid droplet/cell ratio, laser cytometry, cells loaded with oleic acid. Summed up: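 Cells seeded at 5,000 per well were treated with compounds over a concentration series and loaded with oleic acid (400 uM, as added). Lipid droplet fluorescence (488 nm excitation, 500-530 nm channel) was read by laser-scanning cytometry and normalized to 20 uM Triacsin C.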

Chain of Dual specificity protein kinase CLK4 (Homo sapiens) (Q9HAZ1 whole entry, looked up): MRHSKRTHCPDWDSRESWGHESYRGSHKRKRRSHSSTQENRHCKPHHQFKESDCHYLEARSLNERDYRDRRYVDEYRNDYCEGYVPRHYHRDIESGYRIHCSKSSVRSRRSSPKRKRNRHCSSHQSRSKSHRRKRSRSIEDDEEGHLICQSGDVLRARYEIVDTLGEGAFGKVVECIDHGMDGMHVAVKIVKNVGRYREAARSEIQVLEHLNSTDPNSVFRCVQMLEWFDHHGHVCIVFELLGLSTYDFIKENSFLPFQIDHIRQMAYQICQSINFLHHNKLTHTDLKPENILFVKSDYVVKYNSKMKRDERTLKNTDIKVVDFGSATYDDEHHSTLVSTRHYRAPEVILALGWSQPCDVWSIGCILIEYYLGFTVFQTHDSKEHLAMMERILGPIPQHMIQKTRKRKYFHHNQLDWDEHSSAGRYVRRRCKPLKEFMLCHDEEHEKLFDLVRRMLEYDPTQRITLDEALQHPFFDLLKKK
Chain of Rap guanine nucleotide exchange factor 3 (Homo sapiens) (O95398 whole entry, looked up): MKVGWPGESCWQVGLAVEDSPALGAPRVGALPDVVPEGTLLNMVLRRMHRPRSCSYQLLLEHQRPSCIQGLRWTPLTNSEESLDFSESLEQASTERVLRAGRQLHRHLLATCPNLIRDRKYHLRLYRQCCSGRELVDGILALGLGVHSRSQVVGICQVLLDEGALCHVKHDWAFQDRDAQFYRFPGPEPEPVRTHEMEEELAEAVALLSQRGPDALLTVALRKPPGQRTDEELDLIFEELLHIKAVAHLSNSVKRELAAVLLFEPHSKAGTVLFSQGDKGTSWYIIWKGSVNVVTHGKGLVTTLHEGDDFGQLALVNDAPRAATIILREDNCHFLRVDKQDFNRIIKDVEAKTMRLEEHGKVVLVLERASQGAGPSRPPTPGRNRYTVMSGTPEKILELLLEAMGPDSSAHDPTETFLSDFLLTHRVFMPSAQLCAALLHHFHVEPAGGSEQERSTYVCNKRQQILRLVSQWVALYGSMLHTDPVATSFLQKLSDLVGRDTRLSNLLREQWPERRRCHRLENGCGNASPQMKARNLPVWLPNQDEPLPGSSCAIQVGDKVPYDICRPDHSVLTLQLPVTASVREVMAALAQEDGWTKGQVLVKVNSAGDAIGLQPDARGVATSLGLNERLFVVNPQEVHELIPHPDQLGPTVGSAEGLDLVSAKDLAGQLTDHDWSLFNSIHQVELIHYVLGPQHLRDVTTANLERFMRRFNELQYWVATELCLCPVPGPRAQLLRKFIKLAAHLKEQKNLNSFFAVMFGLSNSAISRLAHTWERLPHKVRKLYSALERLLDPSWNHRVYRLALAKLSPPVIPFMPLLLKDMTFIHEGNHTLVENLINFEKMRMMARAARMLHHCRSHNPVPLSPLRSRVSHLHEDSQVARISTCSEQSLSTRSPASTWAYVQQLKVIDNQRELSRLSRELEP
Chain of Glucocorticoid receptor (Homo sapiens) (P04150 whole entry, looked up, the tested form may be a part): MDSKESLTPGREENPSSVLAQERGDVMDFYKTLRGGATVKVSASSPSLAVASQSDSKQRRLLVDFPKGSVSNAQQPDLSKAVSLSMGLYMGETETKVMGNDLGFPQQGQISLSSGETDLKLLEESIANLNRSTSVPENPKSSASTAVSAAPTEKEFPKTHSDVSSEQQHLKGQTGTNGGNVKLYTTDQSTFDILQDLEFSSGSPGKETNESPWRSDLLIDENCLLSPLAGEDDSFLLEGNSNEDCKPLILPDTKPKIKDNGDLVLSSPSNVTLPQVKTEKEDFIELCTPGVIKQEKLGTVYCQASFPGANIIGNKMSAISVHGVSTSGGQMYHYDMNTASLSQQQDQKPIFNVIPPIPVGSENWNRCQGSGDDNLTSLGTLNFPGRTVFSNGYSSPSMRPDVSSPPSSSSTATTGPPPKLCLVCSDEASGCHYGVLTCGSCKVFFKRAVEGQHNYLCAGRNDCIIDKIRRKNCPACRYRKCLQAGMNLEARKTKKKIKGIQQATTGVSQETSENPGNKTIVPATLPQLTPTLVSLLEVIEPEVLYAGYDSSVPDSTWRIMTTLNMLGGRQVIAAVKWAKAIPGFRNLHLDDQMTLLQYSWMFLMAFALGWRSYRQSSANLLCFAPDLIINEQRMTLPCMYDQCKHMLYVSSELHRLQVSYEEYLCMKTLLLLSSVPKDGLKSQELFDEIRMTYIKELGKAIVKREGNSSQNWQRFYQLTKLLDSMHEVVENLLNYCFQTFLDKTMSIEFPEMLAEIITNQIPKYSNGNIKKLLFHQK
Chain of N-terminal Xaa-Pro-Lys N-methyltransferase 1 (Homo sapiens) (Q9BV86 whole entry, looked up): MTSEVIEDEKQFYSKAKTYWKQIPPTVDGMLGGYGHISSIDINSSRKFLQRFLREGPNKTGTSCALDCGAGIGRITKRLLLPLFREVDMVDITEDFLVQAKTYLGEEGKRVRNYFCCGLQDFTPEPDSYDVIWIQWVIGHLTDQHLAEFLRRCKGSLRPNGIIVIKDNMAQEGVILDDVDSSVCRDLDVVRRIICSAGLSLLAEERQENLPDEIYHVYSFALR
Chain of Ubiquitin carboxyl-terminal hydrolase 1 (Homo sapiens) (O94782 whole entry, looked up): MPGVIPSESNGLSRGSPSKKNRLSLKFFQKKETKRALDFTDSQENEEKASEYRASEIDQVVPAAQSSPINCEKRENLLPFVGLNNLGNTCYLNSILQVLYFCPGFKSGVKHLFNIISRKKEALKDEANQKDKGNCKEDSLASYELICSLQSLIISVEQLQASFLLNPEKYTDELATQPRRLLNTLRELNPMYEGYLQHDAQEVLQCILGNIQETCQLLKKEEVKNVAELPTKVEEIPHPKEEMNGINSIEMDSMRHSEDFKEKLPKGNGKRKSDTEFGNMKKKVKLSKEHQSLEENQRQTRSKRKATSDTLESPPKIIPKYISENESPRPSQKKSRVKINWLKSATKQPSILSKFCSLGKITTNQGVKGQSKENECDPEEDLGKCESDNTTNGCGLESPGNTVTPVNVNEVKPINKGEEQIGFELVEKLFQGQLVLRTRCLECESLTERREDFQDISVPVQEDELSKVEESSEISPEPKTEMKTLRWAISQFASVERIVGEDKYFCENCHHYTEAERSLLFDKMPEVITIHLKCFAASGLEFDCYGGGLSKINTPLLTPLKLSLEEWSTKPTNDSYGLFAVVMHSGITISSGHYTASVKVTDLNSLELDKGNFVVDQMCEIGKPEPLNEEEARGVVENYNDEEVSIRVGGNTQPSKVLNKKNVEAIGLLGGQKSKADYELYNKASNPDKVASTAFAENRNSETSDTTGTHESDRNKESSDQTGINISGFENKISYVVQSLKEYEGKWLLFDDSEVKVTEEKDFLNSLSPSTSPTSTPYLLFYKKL

With `Cc1cc(C)nc(NC(=S)N2CCN(c3ncccc3C#N)CC2)c1`, the Potency entry in [1] was “inactive”. In addition, in assay [2], the Potency was 22.4 µM (active).
For `CC(=O)Nc1sc2c(c1-c1ccc3scnc3c1)CCNC2`, in that order: “inactive” and 44.7 µM (active).
For `CCN(CC)C(=O)CC(c1ccc2c(c1)OCO2)c1c(O)cc(OC)cc1OC` (stereo not drawn), the Potency result in assay [1], in assay [3] and in assay [6] was “inactive” each time. Further, the call in [4], in [5] and in [7] was inactive.
With `CN(Cc1ccco1)c1ncnc2ccc(-c3ccoc3)cc12`, the Potency in assay [8] was > 11.4 µM (inactive); in assay [10], 2.51 µM (active); in assay [11] it was > 46 µM (inactive); in [12] it was > 46 µM (inactive); in [15], 0.112 µM (active); in assay [16], 0.112 µM (active). Besides, the Potency in [17] was 0.0501 µM (active). Moreover, the activity change, negative = inhibition in [9] was -16.7% (inactive). The compound was called inactive in assay [13], in assay [4] and in assay [5]. Moreover, the Potency entry in [14], in assay [18], in assay [1], in [19], in [3] and in assay [6] was “inactive” in each case.
For `COc1cccc(-c2ccc3ncnc(NCc4cccnc4)c3c2)c1`, the Potency is > 11.4 µM (inactive) in [8]; 0.251 µM (active) in [10]; > 46 µM (inactive) in assay [11]; > 46 µM (inactive) in assay [12]; 0.0126 µM (active) in assay [22]; 2.82 µM (active) in assay [15]. The Potency in assay [16] is 2.82 µM (active); in assay [17], 1.58 µM (active). Moreover, the activity change, negative = inhibition in assay [20] was 9.62% (inactive). In addition, in assay [13], the result was inactive. Besides, the Potency result in assay [21], in assay [14], in assay [18], in assay [1] and in [19] was “inactive” throughout.
As for `O=C1Nc2ccc(C(=O)c3ccco3)cc2/C1=C/c1cc(Cl)c(O)c(Cl)c1`, the figures for the Potency in [23] and in assay [2] were 0.463 µM (active) and 2.4 µM (active), respectively. Further, in assay [24], the compound was called inactive. In assay [1], the Potency entry was “inactive”.
For the compound `c1cncc(CNc2ncnc3ccc(-c4cccnc4)cc23)c1`, the Potency in assay [8] was > 11.4 µM (inactive); in assay [11], > 46 µM (inactive); in assay [12], > 46 µM (inactive). Besides, the call in assay [13], in [25] and in [26] was inactive. Besides, the Potency result in [21], in assay [1] and in assay [19] was “inactive” throughout. Also, in assay [27] (at 57.5 µM (top of the series)), the activity change, negative = inhibition was 7.28% (inactive). Moreover, the max response in assay [27] (measured here: cell count channel max response) is -9.9%; in assay [27] (measured here: lipid channel max response) it was -4.35%.
